Here are results for 31 compounds from PubChem BioAssay (NCATS).

The structures appear in SMILES notation. Results filed as inconclusive are left out.

A short description of one experiment: qHTS for identification of novel therapeutic agents for treatment of microphthalmiaassociated transcription factor (MiT) renal cell carcinoma (RCC) (AID 1963991). The note with it: TFE3-RCC UOK109 viability, CellTiter-Glo, 48 h; measured here: UOK109 Z-AUC; stronger effect = lower value. The method in brief: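 Curves over 11 concentrations were fitted to CellTiter-Glo luminescence, scaled between empty wells (0%) and DMSO (100%) viability. Cells were UOK109, UOK124 and UOK145 TFE3-fusion RCC lines at 500/well, exposed 48 hours at 37 C.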
Background: Quantitative high-throughput screening tests each substance at several concentrations.
For the compound `CC=C1C2C=C(C)CC1(N)c1ccc(=O)[nH]c1C2` (configuration not stated), the z-score turned out to be 0.936.
In turn, `COc1ccc2c(c1)CC[C@H]1[C@@H]2CC[C@]2(C)[C@@H](NCCCCCCN3C(=O)C=CC3=O)CC[C@H]12` gave a z-score of 1.13.
Consider `CCNC(=O)CCCC=CC[C@@H]1[C@H](C=CC(O)CCc2ccccc2)[C@@H](O)C[C@@H]1O` (some centres not stated), for which the z-score was 1.02.
As for `N=C1SC(=Cc2ccc(-c3ccc4c(c3)C(=O)NC4=O)o2)C(=O)N1c1ccc(Br)cc1`, the z-score came to 0.374.
`CNC1[C@H](O)C(O[C@@H]2C(O)C(O[C@H]3O[C@H]([C@@H](C)NC)CC[C@H]3N)[C@@H](N)C[C@H]2N)OC[C@]1(C)O` (some centres not stated): the z-score was 0.654.
The compound `COc1ccc(C=CC(=O)Nc2ccccc2C(=O)O)cc1OC` gave a z-score of 0.299.
With `COc1cc(C=CC(=O)O)ccc1O`, the z-score was -0.0784.
Take `C[C@@H]1CCO[C@H]2Cn3cc(C(=O)NCc4ccc(F)cc4F)c(=O)c(O)c3C(=O)N12`: the z-score stood at 0.807.
`CCN1C[C@H](C)n2c(c(O)c3c(=O)n(Cc4ccc(F)c(Cl)c4)nc(C(=O)NC)c32)C1=O` came in with a z-score of 0.808.
Still for that read-out and setting: next, `CC[C@H]1OC(=O)[C@H](C)[C@@H](O[C@H]2C[C@@](C)(OC)[C@@H](O)[C@H](C)O2)[C@H](C)[C@@H](O[C@@H]2O[C@H](C)C[C@H](N(C)C)[C@H]2O)[C@](C)(O)C[C@H](C)C(=NOCOCCOC)[C@H](C)[C@@H](O)[C@]1(C)O`: 1.24; `CCCCC[C@H](O)C=C[C@H]1[C@H](O)CC(=O)[C@H]1CCCCCCC(=O)O`: 1.1; `C[C@@H](O)[C@H]1C(=O)N2C(C(=O)OCOC(=O)C(C)(C)C)=C(SC3CN(C4=NCCS4)C3)[C@H](C)[C@H]12`: 1.65.
Take `O=C(O)C1=NC(C(=O)O)CC(C=CN2c3cc(O)c(OC4OC(CO)C(O)C(O)C4O)cc3CC2C(=O)O)=C1` (configuration not stated): the z-score came out at 1.58.
For the compound `COc1cc2c(cc1OC)[C@@H]1Cc3ccc(OC)c(OC)c3CN1CC2`, the z-score was found to be 0.652.
For the compound `CCCCCOC(=O)Nc1nc(=O)n([C@@H]2O[C@H](C)[C@@H](O)C2O)cc1F` (some centres not stated), the z-score turned out to be 0.259.
Consider `CO[C@H]1/C=C\O[C@@]2(C)Oc3c(C)c(O)c4c(O)c(c5c(nc6cc(C)ccn65)c4c3C2=O)NC(=O)C(C)=CC=C[C@H](C)[C@H](O)[C@@H](C)[C@@H](O)[C@@H](C)[C@H](OC(C)=O)[C@H]1C`, for which the z-score is 0.788.
Regarding `CN[C@H]1[C@@H](O[C@@H]2[C@H](O[C@@H]3[C@@H](O)[C@@H](O)[C@@H](N=C(N)N)[C@@H](O)[C@@H]3N=C(N)N)O[C@H](C)[C@@]2(O)C=O)O[C@@H](CO)[C@@H](O)[C@H]1O`, the z-score was determined as 2.74.
Same read-out and setting: next, `O=C(O)C1=CO[C@@H](O[C@@H]2O[C@H](CO)[C@H](O)[C@H](O)[C@H]2O)[C@@H]2C(CO)=CC[C@H]12`: 0.598; `CC(C)=CCCC(C)=CCCC(C)=CCCC(C)=CCCC(C)=CCCC(C)=CCCC(C)=CCCC(C)=CCCC(C)=CCO`: 0.865.
The same measure, in the same setting: to `CC(C)c1onc(-c2c(Cl)cccc2Cl)c1COc1ccc(C=Cc2cccc(C(=O)O)c2)c(Cl)c1` belongs 0.965.
Regarding `CCC=CC[C@H]1C(=O)CC[C@@H]1CC(=O)OC`, the z-score is -0.107.
`CCNC(=O)[C@H]1O[C@@H](n2cnc3c(N)nc(NCCc4ccc(CCC(=O)O)cc4)nc32)[C@H](O)[C@H]1O` had a z-score of 0.882.
In turn, `CO[C@H]1O[C@@H]2O[C@@]3(C)CC[C@@H]4[C@@H](C)CC[C@@H]([C@H]1C)[C@@]24OO3` came in with a z-score of 1.01.
In turn, `CC1(C)[C@H]2CC[C@]3(C)[C@@H](C(=O)C=C4[C@@H]5C[C@@](C)(C(=O)O)CC[C@]5(C)CC[C@]43C)[C@@]2(C)CC[C@@H]1O` yielded a z-score of 0.727.
As to `CN(C)c1nc(Cc2ccc(NC(=O)c3ccc(C(F)(F)F)cc3)cc2)nc(N(C)C)c1CC(=O)O`, the z-score turned out to be 0.568.
Turning to `CN(CC=CC#CC(C)(C)C)Cc1cccc2ccccc12`, the z-score turned out to be 0.358.
The same measure, in the same setting: next, `CO[C@H]1C=CO[C@@]2(C)Oc3c(C)c(O)c4c(O)c(c(C=NN5CCN(C)CC5)c(O)c4c3C2=O)NC(=O)C(C)=CC=C[C@H](C)[C@H](O)[C@@H](C)[C@@H](O)[C@@H](C)[C@H](OC(C)=O)[C@H]1C`: 2.16; `CC(=O)OCC(=O)[C@@]12OC(C)(C)O[C@H]1C[C@H]1[C@@H]3C[C@H](F)C4=CC(=O)C=C[C@]4(C)[C@@]3(F)[C@@H](O)C[C@@]12C`: 0.123; `FC(F)(F)c1ccc(C=Cc2nc(COc3ccc(CCCCn4ccnn4)cc3)co2)cc1`: -2.19.
`COc1cc(CNC(=O)CCCCC=CC(C)C)ccc1O` had a z-score of 0.273.
`CN[C@@H]1[C@@H](O)[C@@H](O[C@@H]2[C@@H](O)[C@H](O[C@H]3O[C@H](CN)[C@@H](O)[C@H](O)[C@@H]3O)[C@@H](N)C[C@@H]2NC(=O)[C@@H](O)CN)OC[C@]1(C)O` registered a z-score of 2.18.

Staying with this experiment, now noted: TFE3-RCC viability, CellTiter-Glo, 48 h; measured here: UOK124 Z-AUC; stronger effect = lower value.
Consider `CC=C1C2C=C(C)CC1(N)c1ccc(=O)[nH]c1C2` (configuration not stated), for which the z-score came to 0.297.
With `COc1ccc2c(c1)CC[C@H]1[C@@H]2CC[C@]2(C)[C@@H](NCCCCCCN3C(=O)C=CC3=O)CC[C@H]12`, the z-score worked out at 0.647.
As to `CCNC(=O)CCCC=CC[C@@H]1[C@H](C=CC(O)CCc2ccccc2)[C@@H](O)C[C@@H]1O` (some centres not stated), the z-score came out at 0.311.
`N=C1SC(=Cc2ccc(-c3ccc4c(c3)C(=O)NC4=O)o2)C(=O)N1c1ccc(Br)cc1` had a z-score of 0.836.
Take `CNC1[C@H](O)C(O[C@@H]2C(O)C(O[C@H]3O[C@H]([C@@H](C)NC)CC[C@H]3N)[C@@H](N)C[C@H]2N)OC[C@]1(C)O` (some centres not stated): the z-score came out at 0.386.
Still for that read-out and setting: to `COc1ccc(C=CC(=O)Nc2ccccc2C(=O)O)cc1OC` belongs 1.48; to `COc1cc(C=CC(=O)O)ccc1O`, 0.112.
Compound `C[C@@H]1CCO[C@H]2Cn3cc(C(=O)NCc4ccc(F)cc4F)c(=O)c(O)c3C(=O)N12` registered a z-score of 0.941.
In the case of `CCN1C[C@H](C)n2c(c(O)c3c(=O)n(Cc4ccc(F)c(Cl)c4)nc(C(=O)NC)c32)C1=O`, the z-score worked out at 0.545.
Same read-out and setting: next, `CC[C@H]1OC(=O)[C@H](C)[C@@H](O[C@H]2C[C@@](C)(OC)[C@@H](O)[C@H](C)O2)[C@H](C)[C@@H](O[C@@H]2O[C@H](C)C[C@H](N(C)C)[C@H]2O)[C@](C)(O)C[C@H](C)C(=NOCOCCOC)[C@H](C)[C@@H](O)[C@]1(C)O`: -0.315; `CCCCC[C@H](O)C=C[C@H]1[C@H](O)CC(=O)[C@H]1CCCCCCC(=O)O`: 0.386; `C[C@@H](O)[C@H]1C(=O)N2C(C(=O)OCOC(=O)C(C)(C)C)=C(SC3CN(C4=NCCS4)C3)[C@H](C)[C@H]12`: -0.138.
As for `O=C(O)C1=NC(C(=O)O)CC(C=CN2c3cc(O)c(OC4OC(CO)C(O)C(O)C4O)cc3CC2C(=O)O)=C1` (configuration not stated), the z-score was 0.431.
With `COc1cc2c(cc1OC)[C@@H]1Cc3ccc(OC)c(OC)c3CN1CC2`, the z-score came to 0.474.
Still for that read-out and setting: next, `CCCCCOC(=O)Nc1nc(=O)n([C@@H]2O[C@H](C)[C@@H](O)C2O)cc1F` (some centres not stated): 0.348; `CO[C@H]1/C=C\O[C@@]2(C)Oc3c(C)c(O)c4c(O)c(c5c(nc6cc(C)ccn65)c4c3C2=O)NC(=O)C(C)=CC=C[C@H](C)[C@H](O)[C@@H](C)[C@@H](O)[C@@H](C)[C@H](OC(C)=O)[C@H]1C`: 1.17; `CN[C@H]1[C@@H](O[C@@H]2[C@H](O[C@@H]3[C@@H](O)[C@@H](O)[C@@H](N=C(N)N)[C@@H](O)[C@@H]3N=C(N)N)O[C@H](C)[C@@]2(O)C=O)O[C@@H](CO)[C@@H](O)[C@H]1O`: 1.27.
Regarding `O=C(O)C1=CO[C@@H](O[C@@H]2O[C@H](CO)[C@H](O)[C@H](O)[C@H]2O)[C@@H]2C(CO)=CC[C@H]12`, the z-score is 0.803.
As to `CC(C)=CCCC(C)=CCCC(C)=CCCC(C)=CCCC(C)=CCCC(C)=CCCC(C)=CCCC(C)=CCCC(C)=CCO`, the z-score is 0.571.
`CC(C)c1onc(-c2c(Cl)cccc2Cl)c1COc1ccc(C=Cc2cccc(C(=O)O)c2)c(Cl)c1` came in with a z-score of 0.847.
Still for that read-out and setting: to `CCC=CC[C@H]1C(=O)CC[C@@H]1CC(=O)OC` belongs 0.558; to `CCNC(=O)[C@H]1O[C@@H](n2cnc3c(N)nc(NCCc4ccc(CCC(=O)O)cc4)nc32)[C@H](O)[C@H]1O`, 0.527.
As to `CO[C@H]1O[C@@H]2O[C@@]3(C)CC[C@@H]4[C@@H](C)CC[C@@H]([C@H]1C)[C@@]24OO3`, the z-score was found to be 0.926.
Take `CC1(C)[C@H]2CC[C@]3(C)[C@@H](C(=O)C=C4[C@@H]5C[C@@](C)(C(=O)O)CC[C@]5(C)CC[C@]43C)[C@@]2(C)CC[C@@H]1O`: the z-score is 0.724.
Compound `CN(C)c1nc(Cc2ccc(NC(=O)c3ccc(C(F)(F)F)cc3)cc2)nc(N(C)C)c1CC(=O)O` gave a z-score of 0.491.
Compound `CN(CC=CC#CC(C)(C)C)Cc1cccc2ccccc12` gave a z-score of 0.58.
The same measure, in the same setting: next, `CO[C@H]1C=CO[C@@]2(C)Oc3c(C)c(O)c4c(O)c(c(C=NN5CCN(C)CC5)c(O)c4c3C2=O)NC(=O)C(C)=CC=C[C@H](C)[C@H](O)[C@@H](C)[C@@H](O)[C@@H](C)[C@H](OC(C)=O)[C@H]1C`: 2; `CC(=O)OCC(=O)[C@@]12OC(C)(C)O[C@H]1C[C@H]1[C@@H]3C[C@H](F)C4=CC(=O)C=C[C@]4(C)[C@@]3(F)[C@@H](O)C[C@@]12C`: 0.68; `FC(F)(F)c1ccc(C=Cc2nc(COc3ccc(CCCCn4ccnn4)cc3)co2)cc1`: -1.14.
For the compound `COc1cc(CNC(=O)CCCCC=CC(C)C)ccc1O`, the z-score turned out to be 0.406.
`CN[C@@H]1[C@@H](O)[C@@H](O[C@@H]2[C@@H](O)[C@H](O[C@H]3O[C@H](CN)[C@@H](O)[C@H](O)[C@@H]3O)[C@@H](N)C[C@@H]2NC(=O)[C@@H](O)CN)OC[C@]1(C)O` registered a z-score of 0.621.
